Assay results from PubChem BioAssay (NCATS).
Results filed as inconclusive are left out. The source made the active and inactive calls. The call rests on the fitted dose curve; in most records, active means well fitted cell-killing curve with a large enough effect; inconclusive means small, poorly fitted or top-dose-only effect, or effect the other way; inactive means flat fitted curve, though single readings scatter.

What was measured:
Assay in all cases: Primary qHTS to identify gynecologic anti-cancer compounds using libraries of approved drugs and bioactive compounds (AID 1345084); further: nearly all actives have a fitted effect of over 55% in size
C33A = conditions: Gynecologic cancer cell panel viability, ATPlite luminescence, 48 h; series mostly up to 57.5 µM
Summary of the method: (§1)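 In this quantitative HTS, cell killing is estimated from loss of ATP-dependent luciferase light. Cells see five compound concentrations over a 48 h exposure.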

CAOV3 = conditions: Gynecologic cancer cell panel viability, ATPlite luminescence, 48 h; series mostly up to 57.5 µM
Summary of the method: as §1

CASKI = conditions: Gynecologic cancer cell panel viability, ATPlite luminescence, 48 h; series mostly up to 57.5 µM
Summary of the method: as §1

Es-2 = conditions: Gynecologic cancer cell panel viability, ATPlite luminescence, 48 h; series mostly up to 57.5 µM
Summary of the method: as §1

HeLa = conditions: Gynecologic cancer cell panel viability, ATPlite luminescence, 48 h; series mostly up to 57.5 µM
Summary of the method: as §1

Hek293T = conditions: Gynecologic cancer cell panel viability, ATPlite luminescence, 48 h, control line for the selectivity index; series mostly up to 57.5 µM
Summary of the method: as §1

JEG-3 = conditions: Gynecologic cancer cell panel viability, ATPlite luminescence, 48 h; series mostly up to 57.5 µM
Summary of the method: as §1

OV90 = conditions: Gynecologic cancer cell panel viability, ATPlite luminescence, 48 h; series mostly up to 57.5 µM
Summary of the method: as §1

PA-1 = conditions: Gynecologic cancer cell panel viability, ATPlite luminescence, 48 h; series mostly up to 57.5 µM
Summary of the method: as §1

SKOV3 = conditions: Gynecologic cancer cell panel viability, ATPlite luminescence, 48 h; series mostly up to 57.5 µM
Summary of the method: as §1

Tov-21-G = conditions: Gynecologic cancer cell panel viability, ATPlite luminescence, 48 h; series mostly up to 57.5 µM
Summary of the method: as §1

Tov112D = conditions: Gynecologic cancer cell panel viability, ATPlite luminescence, 48 h; series mostly up to 57.5 µM
Summary of the method: as §1
On the % scale 0 is the no-effect control and ±100 the full control effect.

CNC12CC3C[C@@](C)(C1)C[C@](C)(C3)C2
inactive: Potency (C33A) | Potency (CAOV3) | Potency (CASKI) | Potency (Es-2) | Potency (HeLa) | Potency (Hek293T) | Potency (JEG-3) | Potency (OV90) | Potency (PA-1) | Potency (SKOV3) | Potency (Tov-21-G) | Potency (Tov112D)

CC(C)=CCC/C(C)=C/CO[C@@H]1O[C@H](CO)[C@@H](OC(=O)/C=C/c2ccc(O)cc2)[C@H](O[C@@H]2O[C@@H](C)[C@H](O)[C@@H](O)[C@H]2O)[C@H]1O
inactive: Potency (C33A) | Potency (CAOV3) | Potency (CASKI) | Potency (Es-2) | Potency (HeLa) | Potency (Hek293T) | Potency (JEG-3) | Potency (OV90) | Potency (PA-1) | Potency (SKOV3) | Potency (Tov-21-G) | Potency (Tov112D)

CCC(C)C(=O)O[C@H]1CCC=C2C=C[C@H](C)[C@H](CC[C@@H](O)C[C@@H](O)CC(=O)O)[C@H]21 (stereo not given in full)
inactive: Potency (C33A) | Potency (CAOV3) | Potency (CASKI) | Potency (Es-2) | Potency (HeLa) | Potency (Hek293T) | Potency (JEG-3) | Potency (OV90) | Potency (PA-1) | Potency (SKOV3) | Potency (Tov-21-G) | Potency (Tov112D)

CC(C)C1=CC2C(CC[C@]2(C)O)[C@](C)(O)CC1 (stereo not given in full)
inactive: Potency (C33A) | Potency (CAOV3) | Potency (CASKI) | Potency (Es-2) | Potency (HeLa) | Potency (Hek293T) | Potency (JEG-3) | Potency (OV90) | Potency (PA-1) | Potency (SKOV3) | Potency (Tov-21-G) | Potency (Tov112D)

CN1CCc2nc(C(=O)N[C@@H]3C[C@@H](C(=O)N(C)C)CC[C@@H]3NC(=O)C(=O)Nc3ccc(Cl)cn3)sc2C1
inactive: Potency (C33A) | Potency (CAOV3) | Potency (CASKI) | Potency (Es-2) | Potency (HeLa) | Potency (Hek293T) | Potency (JEG-3) | Potency (OV90) | Potency (PA-1) | Potency (SKOV3) | Potency (Tov-21-G) | Potency (Tov112D)

CCOC(=O)CCN(C(=O)c1ccc2c(c1)nc(CNc1ccc(C(=N)N)cc1)n2C)c1ccccn1
inactive: Potency (C33A) | Potency (CAOV3) | Potency (CASKI) | Potency (Es-2) | Potency (HeLa) | Potency (Hek293T) | Potency (JEG-3) | Potency (OV90) | Potency (PA-1) | Potency (SKOV3) | Potency (Tov-21-G) | Potency (Tov112D)

CC(C)C[C@H](CC(=O)NO)C(=O)N[C@H](C(=O)N[C@@H](C)C(=O)NCCN)C(C)(C)C
inactive: activity change, negative = cytotoxicity (C33A) 18.9% [at 11.6 µM] | activity change, negative = cytotoxicity (CAOV3) 17.3% [at 11.6 µM] | activity change, negative = cytotoxicity (CASKI) 5.02% [at 11.6 µM] | activity change, negative = cytotoxicity (Es-2) 10.1% [at 11.6 µM] | activity change, negative = cytotoxicity (HeLa) 11.1% [at 11.6 µM] | activity change, negative = cytotoxicity (Hek293T) 15.9% [at 11.6 µM] | activity change, negative = cytotoxicity (JEG-3) 0.977% [at 11.6 µM] | activity change, negative = cytotoxicity (OV90) 19.6% [at 11.6 µM] | activity change, negative = cytotoxicity (PA-1) 8.02% [at 11.6 µM] | activity change, negative = cytotoxicity (SKOV3) 0% [at 11.6 µM] | activity change, negative = cytotoxicity (Tov-21-G) 7.8% [at 11.6 µM] | activity change, negative = cytotoxicity (Tov112D) -2.79% [at 11.6 µM]

CC1=CC(=O)CC(C)(C)C1/C=C/C(C)O[C@@H]1O[C@H](CO)[C@@H](O)[C@H](O)[C@H]1O[C@@H]1OC[C@](O)(CO)[C@H]1O (stereo not given in full)
inactive: Potency (C33A) | Potency (CAOV3) | Potency (CASKI) | Potency (Es-2) | Potency (HeLa) | Potency (Hek293T) | Potency (JEG-3) | Potency (OV90) | Potency (PA-1) | Potency (SKOV3) | Potency (Tov-21-G) | Potency (Tov112D)

COc1ccc(CNC(=O)c2cc(-c3cncc(C)c3)ncc2-c2nccs2)nc1OC
inactive: Potency (C33A) | Potency (CAOV3) | Potency (CASKI) | Potency (Es-2) | Potency (HeLa) | Potency (Hek293T) | Potency (JEG-3) | Potency (OV90) | Potency (PA-1) | Potency (SKOV3) | Potency (Tov-21-G) | Potency (Tov112D)

C=C1CCC2C(C)(C(=O)OC)CCCC2(C)C1CCC(C)CC(=O)O (stereo not given)
inactive: Potency (C33A) | Potency (CAOV3) | Potency (CASKI) | Potency (Es-2) | Potency (HeLa) | Potency (Hek293T) | Potency (JEG-3) | Potency (OV90) | Potency (PA-1) | Potency (SKOV3) | Potency (Tov-21-G) | Potency (Tov112D)
